The whole screen tested about 190,000 compounds, of which about 110 (0.058%) were called active. Inconclusive results (about 2%) are left out.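 Rule for the calls: active = fluorescent GTP binding to Rab7 beads changed by at least 20 points from the 100% baseline, either direction, mostly lower; inconclusive = compound itself probably fluorescent, or too few beads counted; inactive = the rest.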 The full list was thinned out, with actives kept by preference.
tested on: Rab7 GTPase wild type (dog), Bodipy-FL-GTP binding; test: wildtype dog Rab7 nucleotide binding alteration – biochemical, multiplex bead flow cytometry, primary screen (AID 758); details: GST-Rab7 beads, fluorescent GTP binding, at 10 µM, actives lie on both sides, untreated = 100%, excess cold GTP = 0%;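 note: median green fluorescence of bound Bodipy-FL-GTP per Rab7 bead population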

GTP binding activity (percent of control), active:
C=CCN(CC=C)S(=O)(=O)c1ccc(C(=O)Nc2nc3c(s2)CCc2ccccc2-3)cc1 27%

GTP binding activity (percent of control), inactive:
CN(C)c1ccc(C2Nc3ccccc3C(=O)N2NS(=O)(=O)c2ccccc2)cc1 (configuration not stated) 95%
CCOC(=O)CCCNC(=O)COC(=O)/C=C/c1ccc2c(c1)OCO2 90%
C/C(CC(=O)Nc1cccc(C(F)(F)F)c1)=N\NC(=O)C(=O)NCC(C)C 96%
Cc1cc([N+](=O)[O-])ccc1NC(=O)c1ccc(NC(=O)C(C)C)cc1 98%
CC(=O)c1c(C)[nH]c(C(=O)OCC(=O)NCCC(C)C)c1C 95%
Cc1ccc(NC(=S)NC(=O)c2ccc(-c3ccccc3)cc2)c(C)c1 100%
COc1ccc2cc(CCl)c(Cl)nc2c1 91%
COc1cc(OC)cc(-c2nc(=S)n3ccsc3n2)c1 99%
CC1(C)C2CC=C(/C=N/NC(=O)C3CC3)C1C2 (configuration not stated) 105%
Oc1ccc(-c2nncn2-c2ccccc2)cc1 99%
Cc1nc([N+](=O)[O-])c(NCCCO)n1Cc1ccccc1 96%
Cc1ccc(C(=O)N/C(=C\c2cccs2)C(=O)NCCc2ccccn2)cc1C 106%
Cc1ccc(CN2CCN(Cc3ccc(OCCO)cc3)CC2CCO)o1 (configuration not stated) 104%
CN(C)C(=O)N1CCNCC1 106%
CCOC(=O)CNC(=O)CSc1ccc2nnc(-c3cccnc3)n2n1 96%
CN1CCN(CCC(=O)N/N=C/C=C2\N(C)c3ccccc3C2(C)C)CC1 98%
O=C(C1CCCO1)N(c1ccc(F)cc1)C1C=CS(=O)(=O)C1 (configuration not stated) 103%
CC(=O)c1cc(C#N)c(SCC(=O)Nc2nccs2)nc1C 96%
NC(=O)c1ccccc1NC(=O)c1ccccc1F 99%
Cc1cc(C)c(S(=O)(=O)N2CCOCC2)cc1C 101%
OCCC1CN(Cc2cnc(-c3ccccc3)s2)CCN1CCc1ccccc1 (configuration not stated) 106%
NS(=O)(=O)c1cccc(NC(=O)COC(=O)/C=C/c2ccco2)c1 94%
COc1ccc(CNC(=O)COC(=O)/C=C/c2ccc(S(=O)(=O)N3CCOCC3)cc2)cc1 100%
O=[N+]([O-])c1ccc2[nH]c3c(c2c1)CCCC3O (configuration not stated) 103%
COc1ccccc1N1CCN(c2ccc([N+](=O)[O-])nc2)CC1 104%
COC(=O)C(=Nc1ccccc1)/C(C(=O)C(=O)N(C)c1ccccc1)=C(\O)c1ccc(Cl)cc1 96%
COC(=O)c1ccc(NCC(=O)N2CCCCCC2)cc1 106%
COc1ccc2c(c1)CCC/C2=N\OC(=O)c1ccccc1F 105%
O=[N+]([O-])c1cc(S(=O)(=O)CCCN2CCOCC2)ccc1F 95%
O=C1CS(=O)CN1c1ccc(Oc2ccccc2)cc1 (configuration not stated) 93%
CC(=O)Nc1ccc(Nc2nc3c(S(=O)(=O)c4ccc(C)c(C)c4)nnn3c3ccccc23)cc1 97%
Cc1ccc(NC(=O)C2(N3CCC3=O)CCCCC2)cc1 105%
CC1COc2ccccc2N1S(=O)(=O)c1ccccc1 (configuration not stated) 95%
COc1cccc(C(O)Cc2nc3ccccc3n2C)c1OC (configuration not stated) 96%
C/C(CC(=O)N1CCN(C=O)CC1)=N\NC(=O)c1ccc(Br)cc1 102%
Cc1ccc(CSc2nc3[nH]ncc3c(=O)[nH]2)cc1 93%
COC(=O)c1ccc(CN2CCC(CO)(Cc3ccc(OC)cc3)CC2)cc1 103%
O=C(Cc1ccccc1Cl)N1CCN(c2ccccn2)CC1 98%
CCc1ccc(/C=C2\SC(N3CCOCC3)=NC2=O)cc1 94%
CC(=O)NCC(=O)N1CCCC(C(=O)c2ccc3c4c(cccc24)CC3)C1 (configuration not stated) 98%
CCCN(CCC)CCCNC(=O)CNC(=O)c1nn(-c2ccc(OC)cc2)c(=O)c2ccccc12 95%
Cc1cccc(NS(=O)(=O)c2ccc(C)c(C(N)=O)c2)c1 102%
Cc1cccc(/C(N)=N/OC(=O)c2ccccc2Cl)c1 95%
Cc1ccccc1NC(=O)c1nn(-c2ccc(F)c(F)c2)ccc1=O 95%
C=CCN(CC=C)S(=O)(=O)c1ccc(C(=O)Nc2sc3c(c2C(N)=O)CCCCC3)cc1 103%
O=C(Nc1cccnc1)c1cccc(S(=O)(=O)N2CCCC2)c1 94%
C=CCn1nc(-c2ccccc2)c2c(C)onc2c1=O 100%
O=C(CS(=O)(=O)c1ccccc1)Nc1ccc(S(=O)(=O)Nc2ccccn2)cc1 107%
CCOC(=O)c1ccc(NC(=O)c2cc(=O)[nH]c3ccccc23)cc1 94%
O=C(CN1C(=O)c2cccc3cccc1c23)Nc1ccccc1 98%
CCC(C)NC(=O)c1nn(C)c(=O)c2ccccc12 (configuration not stated) 103%
N#Cc1c(NC(=O)C2CC(Cl)=CCC2C(=O)O)sc2c1CCCCC2 (configuration not stated) 94%
CC(C)CNC(=O)C(=O)NCc1ccccc1 93%
O=C(Nc1ccc(Br)cn1)c1ccc([N+](=O)[O-])cc1Cl 98%
CCN(CC)CCNS(=O)(=O)c1ccc(/C=C/C(=O)O)cc1 98%
C=CCN(Cc1nc(-c2cc(OC)c3c(c2)OCO3)oc1C)C1CCS(=O)(=O)C1 (configuration not stated) 92%
O=C(c1cccc(S(=O)(=O)N2CCCC2)c1)N(Cc1ccco1)C1CCS(=O)(=O)C1 (configuration not stated) 97%
CC(=O)NC(=S)NNC(=O)c1ccc(Br)cc1 108%
Cc1ccc(NC(=O)CNCc2ccccn2)cc1S(=O)(=O)N(C)C 101%
CN(C)/C=C(/C(=O)c1ccccc1Cl)S(C)(=O)=O 104%
CCc1c(SCCC(=O)O)nc2ccccc2c1C 99%
